Some test systems named below: DU-145 prostate; K-562 leukemia; MALME-3M melanoma; MDA-MB-231 breast; RXF 393 renal; SF-268 CNS; SF-295 CNS; SF-539 CNS; UACC-257 melanoma; M14 melanoma; HCT-15 colon; HT29 colon; SNB-75 CNS; SNB-19 CNS; U251 CNS; PC-3 prostate; SK-MEL-5 melanoma; UACC-62 melanoma; LOX IMVI melanoma; SK-MEL-28 melanoma.
What all share (assay): NCI-60 one-dose screen, 48 h (100 = growth as untreated, 0 = no growth, -100 = all killed)
What all share (conditions): 10 µM unless noted

The values below come from PubChem BioAssay (NCI).

This is part of a sample that, as a whole, favours compounds with a hit. Of some 83,000 tested, about 20% had one in any assay.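 Growth was measured after 48 h exposure to one concentration of compound in 96-well plates. Values under 10 count as active.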 Values without a mark were called inactive. Calls of active or inactive are those of the source.

Regarding `CCN1C(=O)N(CC)C2C1N=C(SC)N2/N=C/C=C/c1ccccc1OC` (stereo not given), the growth in the test on DU-145 prostate is 5.61% (active); with K-562 leukemia, 6.68% (active); in the test with MALME-3M melanoma it was 31.9%; with MDA-MB-231 breast, 21.2%; with RXF 393 renal it was 11%; with SF-268 CNS, 23.5%. Besides, the growth in the test on SF-295 CNS is 10.6%; in the test with SF-539 CNS it was -4.87% (active); in the test on UACC-257 melanoma, 55.3%; in the test with M14 melanoma it was 4.55% (active); in the test with HCT-15 colon, 7.58% (active); in the test with HT29 colon, 3.96% (active). Further, the growth in the test with SNB-75 CNS was 44.6%; in the test on SNB-19 CNS it was 15.4%; in the test with U251 CNS, 16.1%; in the test with PC-3 prostate, 18.4%; in the test with SK-MEL-5 melanoma, 0.74% (active); in the test with UACC-62 melanoma, 30.5%. The growth in the test with LOX IMVI melanoma was 14.6%; with SK-MEL-28 melanoma, 51.5%.
In the case of `S=C(Nc1ccc(Cl)cc1)Nc1ccc(Cl)cc1` (tested in a mixture with another compound), the growth in the test on DU-145 prostate is 22.2%; in the test with K-562 leukemia it was 12.1%; in the test on MALME-3M melanoma, -7.85% (active); in the test on MDA-MB-231 breast, -58.7% (active); in the test with RXF 393 renal, 9.51% (active); with SF-268 CNS it was 23%. Moreover, the growth with SF-295 CNS is -6.55% (active); in the test on SF-539 CNS it was 19.1%; with UACC-257 melanoma it was -14.7% (active); in the test with M14 melanoma, 19%; with HCT-15 colon, 9.22% (active); with HT29 colon, 1.05% (active). Besides, the growth in the test with SNB-75 CNS is 16.8%; with SNB-19 CNS it was 24.7%; in the test on U251 CNS, -36.6% (active); with PC-3 prostate, 3.81% (active); in the test with SK-MEL-5 melanoma, -61.3% (active); in the test on UACC-62 melanoma, 13.8%. For the same compound, the growth with LOX IMVI melanoma is 5.65% (active); in the test on SK-MEL-28 melanoma, 25.8%.
For `COc1cc(NCC(O)CN(CC(C)C)CC(C)C)c2ncccc2c1` (stereo not given), the growth was 113% with DU-145 prostate; 59.6% in the test with K-562 leukemia; 89.6% in the test with MALME-3M melanoma; 85.5% in the test with MDA-MB-231 breast; 51.5% in the test on RXF 393 renal; 98.5% in the test on SF-268 CNS. The growth was 91.9% in the test with SF-295 CNS; 102% in the test with SF-539 CNS; 77.2% in the test with UACC-257 melanoma; 87.7% in the test with M14 melanoma; 80.1% in the test on HCT-15 colon; 77.9% in the test on HT29 colon. For the same compound, the growth is 82.8% in the test on SNB-75 CNS; 90.1% in the test with SNB-19 CNS; 80.7% in the test on U251 CNS; 58.6% with PC-3 prostate; 86.1% in the test on SK-MEL-5 melanoma; 76.9% in the test with UACC-62 melanoma. Further, the growth with LOX IMVI melanoma is 83.6%; in the test with SK-MEL-28 melanoma, 75.3%.
As for `N/C(=C\C(=O)n1nc(-c2ccccc2)cc1N)c1ccccc1`, the growth was 58.2% in the test with DU-145 prostate; 25.6% in the test on K-562 leukemia; 42.6% with MALME-3M melanoma; 51.5% with MDA-MB-231 breast; 77.2% in the test on RXF 393 renal; 63.8% with SF-268 CNS. Also, the growth was 44.5% with SF-295 CNS; 59.4% in the test with SF-539 CNS; 58.3% in the test with UACC-257 melanoma; 31.6% in the test with M14 melanoma; 33.5% with HCT-15 colon; 23.8% in the test on HT29 colon. In addition, the growth with SNB-75 CNS was 29.9%; with SNB-19 CNS, 66.6%; with U251 CNS, 36.7%; in the test with PC-3 prostate, 22.6%; with SK-MEL-5 melanoma, 32.2%; with UACC-62 melanoma, 36.9%. The growth was 51.4% in the test on LOX IMVI melanoma and 42.2% in the test on SK-MEL-28 melanoma.
In the case of `COc1ccc(C(=O)N2N=C(c3ccc(F)cc3)CC2c2cn(-c3ccccc3)nc2-c2ccccc2)cc1` (stereo not given), the growth with DU-145 prostate is 57.5%; with K-562 leukemia it was 40.3%; in the test on MALME-3M melanoma, 73.7%; in the test with MDA-MB-231 breast it was 60.2%; with RXF 393 renal, 73.7%; with SF-268 CNS, 70.1%. Besides, the growth is 65.1% in the test with SF-295 CNS; 85.7% with SF-539 CNS; 78.6% in the test on UACC-257 melanoma; 55% in the test on M14 melanoma; 55.9% in the test with HCT-15 colon; 37.6% in the test with HT29 colon. The growth in the test with SNB-75 CNS was 72.5%; in the test with SNB-19 CNS it was 80%; in the test with U251 CNS it was 30.6%; in the test with PC-3 prostate, 71.6%; in the test with SK-MEL-5 melanoma, 90.7%; in the test with UACC-62 melanoma, 61%. Moreover, the growth is 41.8% in the test on LOX IMVI melanoma and 71.9% with SK-MEL-28 melanoma.
Regarding `Clc1ccc(-c2cnc3nonc3n2)s1`, the growth in the test on DU-145 prostate was 89.7%; with K-562 leukemia it was 41.7%; in the test with MALME-3M melanoma it was 83%; with MDA-MB-231 breast, 85.2%; in the test with RXF 393 renal, 109%; in the test with SF-268 CNS, 82.7%. Also, the growth was 92.8% with SF-295 CNS; 97.5% in the test with SF-539 CNS; 64.4% in the test with UACC-257 melanoma; 86.6% in the test with M14 melanoma; 54.4% in the test with HCT-15 colon; 83% in the test on HT29 colon. Moreover, the growth is 102% in the test on SNB-75 CNS; 91.4% in the test with SNB-19 CNS; 87.9% in the test with U251 CNS; 51.8% with PC-3 prostate; 24.5% in the test on SK-MEL-5 melanoma; 54.9% with UACC-62 melanoma. In addition, the growth is 36.5% with LOX IMVI melanoma and 94.4% in the test with SK-MEL-28 melanoma.
Take `O=C(CC(=O)c1cccc(Cl)c1)c1cccc(Cl)c1`: the growth with DU-145 prostate is 42.6%; with K-562 leukemia, 20.8%; with MALME-3M melanoma, 64.5%; in the test on MDA-MB-231 breast it was 45.2%; in the test on RXF 393 renal it was 61.9%; in the test on SF-268 CNS it was 51.4%. For the same compound, the growth in the test with SF-295 CNS was 26.8%; in the test with SF-539 CNS, 41.4%; in the test with UACC-257 melanoma it was 52.7%; in the test on M14 melanoma it was 37.3%; with HCT-15 colon, 25.9%; in the test with HT29 colon, 34.7%. Further, the growth in the test on SNB-75 CNS is 75.3%; with SNB-19 CNS it was 31.3%; in the test with U251 CNS, 16.7%; in the test with PC-3 prostate it was 33.3%; in the test on SK-MEL-5 melanoma, 36.8%; in the test with UACC-62 melanoma it was 27.2%. Besides, the figures for the growth in the test with LOX IMVI melanoma and with SK-MEL-28 melanoma were 33.2% and 56%, respectively.
Consider `O=C(CCl)Nc1ccc2c(c1)C(=O)c1ccccc1C2=O`, for which the growth with DU-145 prostate is 3.17% (active); with K-562 leukemia it was -8.49% (active); in the test with MALME-3M melanoma, -62.5% (active); in the test on MDA-MB-231 breast, -5.91% (active); with RXF 393 renal, 39.8%; with SF-268 CNS, -20.3% (active). The growth was 69.9% with SF-295 CNS; -10.5% (active) in the test with SF-539 CNS; 36.2% in the test with UACC-257 melanoma; -31.6% (active) with M14 melanoma; -38.8% (active) in the test with HCT-15 colon; -63.6% (active) with HT29 colon. Besides, the growth with SNB-75 CNS is 41.7%; with SNB-19 CNS, 36.9%; with U251 CNS, -56.3% (active); in the test on PC-3 prostate, -12.6% (active); in the test on SK-MEL-5 melanoma, -82.8% (active); with UACC-62 melanoma it was -54.9% (active). Also, the growth is -81% (active) in the test with LOX IMVI melanoma and 35.4% in the test with SK-MEL-28 melanoma.
